# Measurements: PubChem BioAssay (NCATS)
# Results filed as inconclusive are left out. Entries that show only a call come without a potency. Calls of active or inactive are those of the source. The call rests on the fitted dose curve; in most records, active means well fitted curve in the direction sought with a large enough effect; inconclusive means small, poorly fitted or top-dose-only effect, or another doubt; inactive means no such curve, though single readings can be large; an effect the other way counts as inactive or inconclusive.
# Tests used:
# [1] = system: Zika virus NS2B-NS3 protease; test: Primary screen GU AMC qHTS for Zika virus inhibitors (AID 1347154); further: nearly all actives have a fitted effect of over 70% in size; further: potency means the concentration at half of the fitted maximal effect
# Outline: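 Fluorogenic AMC-substrate cleavage by noncovalent NS2B-NS3 protease complex (25 nM, pH 8.0 Tris buffer with Tween 20) followed for 15 minutes at room temperature (~20% conversion). Percent inhibition from ex340/em450 signal change, fitted by 4-parameter Hill equation.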
# [2] = system: Zika virus NS2B-NS3 protease (unlinked complex); test: Confirmatory screen GU AMC qHTS for Zika virus inhibitors (AID 1347153); further: nearly all actives have a fitted effect of over 70% in size;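 on potency: enzyme at 25 nM with substrate at 10 µM below its Km of 18.3 µM; potency means the concentration at half of the fitted maximal effect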
# Outline: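 Unlinked NS2B-NS3 complex (25 nM) in 10 mM Tris-HCl pH 8.0, 0.01% Tween 20 preincubated 15 min with compound, then 10 microM Bz-Nle-KRR-AMC (Km 18.3 µM). Fluorescence change over 15 min, normalized, Hill-fitted.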
# [3] = Confirmatory screen GU Rhodamine qHTS for Zika virus inhibitors qHTS (AID 1347157); further: potency means the concentration at half of the fitted maximal effect; nearly all actives have a fitted effect of over 70% in size
# Outline: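 In dose–response format, inhibition of unlinked protease (25 nM) was measured with 1.5 microM bis-peptide Rhodamine110 substrate. Aprotinin served as the intraplate control.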
# [4] = system: Zika virus NS2B-NS3 protease (linked construct); test: Primary screen NINDS Rhodamine qHTS for Zika virus inhibitors (AID 1347160); further: nearly all actives have a fitted effect of over 55% in size; further: potency means the concentration at half of the fitted maximal effect
# Outline: (§1)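 Purified NS2B-NS3 protease with the NS2B hydrophilic domain joined by a flexible linker (25 nM) in 10 mM Tris-HCl pH 8.0, 0.01% Tween 20, preincubated 15 min at RT with compound; Rhodamine110 peptide substrate 1.5 µM; fluorescence change over 15 min; 4-parameter Hill fit.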
# [5] = Confirmatory screen NINDS Rhodamine qHTS for Zika virus inhibitors (AID 1347161); further: potency means the concentration at half of the fitted maximal effect; nearly all actives have a fitted effect of over 60% in size
# Outline: as §1
# [6] = system: Zika virus NS2B-NS3 protease (linked); test: 384 well plate NINDS AMC confirmatory qHTS for Zika virus inhibitors (AID 1347163); details: Recombinant NS2B-NS3 protease, Ac-VKTGKR-AMC fluorescence; further: potency means the concentration at half of the fitted maximal effect; nearly all actives have a fitted effect of over 50% in size
# Outline: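 Linked NS2B-NS3 protease (final 5 nM, 30 nM or 60 nM) was preincubated with compounds (final up to 1 mM) for ~15 minutes. Ac-VKTGKR-AMC substrate (final 30 microM) then reacted for 25 minutes at room temperature in the dark. Fluorescence (ex 355/em 460 nm) was normalized to no-enzyme and no-inhibitor controls.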
# [7] = system: Zika virus NS2B-NS3 protease (linked construct); test: 384 well plate NINDS Rhodamine confirmatory qHTS for Zika virus inhibitors (AID 1347164);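 further: fluorescence from protease cleavage of Ac-LKRR-rhodamine 110 substrate; potency means the concentration at half of the fitted maximal effect; nearly all actives have a fitted effect of over 65% in size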
# Outline: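 Fluorescence read at ex 485 nm/em 538 nm, 25 min after adding 10 microM Ac-LKRR-Rd substrate at room temperature in the dark; signal normalized to no-enzyme and no-inhibitor controls. Enzyme final 5, 30 or 60 nM; compounds, ~15 min preincubation.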
# [8] = target: Lysine-specific demethylase 5B (Homo sapiens) (UniProt Q9UGL1); test: Optimization screen for KDM5B Histone Demethylases FDH coupled qHTS against the LOPAC library (AID 1347166)
# Outline: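 KDM5BDeltaAP (200nM final) preincubated 10 min with compound, then 12.5uM H3K4Me3, 25uM a-ketoglutarate, ascorbate, Fe(II), NAD+ and FDH added; 50mM HEPES pH 7.5, 0.01% Tween-20. NADH fluorescence (340/450 nm) change over 30 min, room temperature.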
# [9] = system: Zika virus NS2B-NS3 protease (unlinked complex); test: Primary screen GU Rhodamine qHTS for Zika virus inhibitors: Unlinked NS2B-NS3 protease assay (AID 1347159); further: nearly all actives have a fitted effect of over 60% in size
# Outline: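 Noncovalent NS2B hydrophilic domain/NS3 protease complex (25 nM final) in 10 mM Tris-HCl pH 8.0, 0.01% Tween 20, preincubated 15 min with compounds (up to 114 microM), then 1.5 microM Rhodamine110 substrate. Fluorescence change over 15 min fitted to 4-parameter Hill.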
# Lysine-specific demethylase 5B (Homo sapiens), sequence (Q9UGL1 whole entry, looked up): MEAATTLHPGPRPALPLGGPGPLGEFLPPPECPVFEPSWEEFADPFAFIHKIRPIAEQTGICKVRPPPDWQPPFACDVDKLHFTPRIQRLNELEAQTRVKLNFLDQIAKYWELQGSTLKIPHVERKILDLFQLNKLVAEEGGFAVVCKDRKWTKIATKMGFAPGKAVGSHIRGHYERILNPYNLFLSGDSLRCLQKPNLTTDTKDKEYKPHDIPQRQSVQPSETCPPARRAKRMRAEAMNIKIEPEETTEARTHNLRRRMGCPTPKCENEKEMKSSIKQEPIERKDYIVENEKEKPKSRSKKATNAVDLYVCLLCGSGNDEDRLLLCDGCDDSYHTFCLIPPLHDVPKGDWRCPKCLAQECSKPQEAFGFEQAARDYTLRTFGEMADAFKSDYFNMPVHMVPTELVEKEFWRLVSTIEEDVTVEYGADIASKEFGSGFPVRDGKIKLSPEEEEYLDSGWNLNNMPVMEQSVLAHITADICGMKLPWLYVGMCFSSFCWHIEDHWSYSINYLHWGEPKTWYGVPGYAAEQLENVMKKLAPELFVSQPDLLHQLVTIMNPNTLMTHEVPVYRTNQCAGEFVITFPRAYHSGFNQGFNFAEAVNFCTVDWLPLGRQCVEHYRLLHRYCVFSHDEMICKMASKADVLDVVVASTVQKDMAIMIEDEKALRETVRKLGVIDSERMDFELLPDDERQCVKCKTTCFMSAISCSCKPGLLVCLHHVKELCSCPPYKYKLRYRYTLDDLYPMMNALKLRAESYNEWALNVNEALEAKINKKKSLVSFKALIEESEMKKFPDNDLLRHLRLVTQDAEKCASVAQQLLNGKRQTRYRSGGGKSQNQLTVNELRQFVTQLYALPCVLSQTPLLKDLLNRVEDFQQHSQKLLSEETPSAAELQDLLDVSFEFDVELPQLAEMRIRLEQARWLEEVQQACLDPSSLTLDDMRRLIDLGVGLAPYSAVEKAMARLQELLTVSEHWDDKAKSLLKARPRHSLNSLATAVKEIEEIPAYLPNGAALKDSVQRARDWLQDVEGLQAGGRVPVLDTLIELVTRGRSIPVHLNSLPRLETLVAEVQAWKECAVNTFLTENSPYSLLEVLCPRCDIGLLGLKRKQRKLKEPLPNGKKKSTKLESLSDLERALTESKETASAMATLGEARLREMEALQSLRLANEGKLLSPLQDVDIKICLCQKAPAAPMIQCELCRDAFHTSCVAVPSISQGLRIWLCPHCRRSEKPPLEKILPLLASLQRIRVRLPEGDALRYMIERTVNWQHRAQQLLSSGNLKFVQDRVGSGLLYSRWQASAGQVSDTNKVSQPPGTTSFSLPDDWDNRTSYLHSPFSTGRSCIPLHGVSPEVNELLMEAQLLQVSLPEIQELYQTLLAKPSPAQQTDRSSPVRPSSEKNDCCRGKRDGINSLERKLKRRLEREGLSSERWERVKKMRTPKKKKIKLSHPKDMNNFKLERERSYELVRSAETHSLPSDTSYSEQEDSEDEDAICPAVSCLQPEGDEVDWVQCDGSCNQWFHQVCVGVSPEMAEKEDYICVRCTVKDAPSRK
structure (smiles),measurement,setting,value
CCCSP(=O)(OCC)SCCC,Potency,[1],inactive
c1ccc2c(N3CCNCC3)cccc2c1,Potency,[1],inactive
C[C@@]1(C(=O)O)CC[C@]2(C)CC[C@]3(C)C4=CC(=O)c5cc(O)c(O)cc5[C@]4(C)CC[C@@]3(C)[C@@H]2C1,Potency,[2],inactive
same,Potency,[3],2.42 µM (active)
same,Potency,[4],7.94 µM (active)
same,Potency,[5],1.36 µM (active)
same,Potency,[6],56.2 µM (active)
same,Potency,[7],1.12 µM (active)
Cc1[nH]c2ccc(O)cc2c1CCN,Potency,[1],inactive
C[N+](C)(C)CC#CCN1CCCC1=O,Potency,[1],inactive
same,Potency,[8],inactive
C[CH2][Hg][S]c1ccccc1C(=O)O,Potency,[1],inactive
C[N+](C)(C)CCOC(=O)CBr,Potency,[1],inactive
same,Potency,[8],inactive
O=c1ccc2[nH]cc(C3=CCNCC3)c2[nH]1,Potency,[2],24.1 µM (active)
same,Potency,[1],26.7 µM (active)
same,Potency,[5],44.1 µM (active)
c1ccc2c(c1)[I+]c1ccccc1-2,Potency,[1],inactive
same,Potency,[8],inactive
CCCN(CCC)C1CCc2cccc(O)c2C1 (stereo not given),Potency,[1],inactive
same,Potency,[8],inactive
Cc1cc(C)cc(C(=O)OC2C[C@H]3CC[C@@H](C2)N3C)c1 (stereo not given in full),Potency,[1],inactive
CN(C(=O)Cc1ccc(Cl)c(Cl)c1)C(CN1CCCC1)c1cccc(OCC(=O)O)c1 (stereo not given),Potency,[1],inactive
same,Potency,[8],inactive
C=C(C)[C@H]1O[C@H]2CC[C@@]3(C)[C@@](O)(CC[C@H]4[C@@H]5OC(C)(C)[C@H]6C[C@@H]7C(=C)Cc8c(Cl)cc9[nH]c(c5c9c8[C@@]76O)[C@@]43C)[C@]23O[C@@H]3[C@H]1O,Potency,[1],inactive
same,Potency,[9],inactive
same,Potency,[4],inactive
Cc1cccc(C(C)c2cnc[nH]2)c1C (stereo not given),Potency,[1],inactive
Oc1ccc2c3c1O[C@H]1c4[nH]c5ccccc5c4C[C@@]4(O)C(C2)N(CC2CC2)CCC314 (stereo not given in full),Potency,[1],inactive
same,Potency,[8],inactive
